{"source": "the supplement of paper PMC7156485", "note": "Values without a mark were called inactive.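 Note: TDF is a line of transformed human dermal fibroblasts of mesenchymal origin.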"}
{"system": "TDF", "assay": "H1.0 immunofluorescence intensity relative to DMSO (% of DMSO); higher = stronger H1.0 induction, active = 120 or more", "settings": "concentration: 10 µM; 24 h", "outline": "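Cell number or H1.0 nuclear intensity appears as percent of the plate control, based on the median of replicates. Measurements came from HCC1569 and TDF cells exposed in triplicate to compounds at 10 µM for 24 h at 37 °C, then imaged in six fields per well at ×10. Positional effects were smoothed out of HCC1569 values.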"}
{"smiles": "CCCCCCCCCCCCCCCC(=O)O", "note": "[Hexadecanoic acid]", "H1.0 immunofluorescence intensity": 104}
{"smiles": "COc1c(O)cc(O)c2c(=O)cc(-c3ccccc3)oc12", "note": "[Wogonin]", "H1.0 immunofluorescence intensity": 91.2}
{"smiles": "OC1C=C2CCN3Cc4cc5c(cc4C(C1O)C23)OCO5", "note": "(stereo not given) [Lycorine]", "H1.0 immunofluorescence intensity": 120}
{"smiles": "CC1CN(c2c(F)c(N)c3c(=O)c(C(=O)O)cn(C4CC4)c3c2F)CC(C)N1", "note": "(stereo not given) [Sparfloxacin]", "H1.0 immunofluorescence intensity": 95.6}
{"smiles": "CN(C)CCOC(c1ccccc1)c1ccccc1.Cl", "note": "[Diphenhydramine.HCl]", "H1.0 immunofluorescence intensity": 100}
{"smiles": "CC12CCC3c4ccc(O)cc4CC(CCCCCCCCCS(=O)CCCC(F)(F)C(F)(F)F)C3C1CCC2O", "note": "(stereo not given) [Fulvestrant]", "H1.0 immunofluorescence intensity": 104}
{"smiles": "CCC=CCC=CCC=CCCCCCCCCCC(=O)O", "note": "[Eicosatrienoic acid]", "H1.0 immunofluorescence intensity": 100}
{"smiles": "CCC1(O)CC2CN(CCc3c([nH]c4ccccc34)C(C(=O)OC)(c3cc4c(cc3OC)N(C)C3C(O)(C(=O)OC)C(OC(C)=O)C5(CC)C=CCN6CCC43C65)C2)C1.O=S(=O)(O)O", "note": "(stereo not given) [Vinblastine sulfate]", "H1.0 immunofluorescence intensity": "156 (active)"}
{"smiles": "CNc1nc(-c2ccc3c(N)n[nH]c3c2)cc(N2C[C@@H](C(=O)NC3CCCCC3)CC[C@H]2C)n1", "H1.0 immunofluorescence intensity": 115}
{"smiles": "CC1(C)C(=O)N(CCN2CCC(C(=O)c3ccc(F)cc3)CC2)c2ccccc21.Cl", "note": "[LY-310,762 hydrochloride]", "H1.0 immunofluorescence intensity": 94.2}
{"smiles": "CC(C)=CCC(OC(=O)C=C(C)C)C1=CC(=O)c2c(O)ccc(O)c2C1=O", "note": "(stereo not drawn) [Shikonin beta,beta-dimethylacrylate]", "H1.0 immunofluorescence intensity": 109}
{"smiles": "CN1Cc2c(N)cccc2C(c2ccccc2)C1.O=C(O)C=CC(=O)O", "note": "(stereo not given) [Nomifensine maleate]", "H1.0 immunofluorescence intensity": 89}
{"smiles": "Brc1c(Br)c(Br)c2[nH]cnc2c1Br", "note": "[4,5,6,7-tetrabromo-1H-benzimidazole]", "H1.0 immunofluorescence intensity": 111}
{"smiles": "C[N+]1(C)C2CC(OC(=O)C(O)(c3cccs3)c3cccs3)CC1C1OC12.[Br-]", "note": "(stereo not given) [Tiotropium Bromide]", "H1.0 immunofluorescence intensity": 95.7}
{"smiles": "CCOC(=O)C1=C(COCCN)NC(C)=C(C(=O)OC)C1c1ccccc1Cl", "note": "(stereo not given) [Amlodipine]", "H1.0 immunofluorescence intensity": 93.5}
{"smiles": "CCCCCCCCCCCCCC=CC(O)C(CO)NC(=O)CCCCCCC", "note": "(stereo not given) [C8 Ceramide]", "H1.0 immunofluorescence intensity": 101}
{"smiles": "CCN(CC)CCCCNc1ncc2cc(-c3c(Cl)cccc3Cl)c(NC(=O)NC(C)(C)C)nc2n1", "H1.0 immunofluorescence intensity": 104}
{"smiles": "COc1ccccc1NC(=O)Nc1nc(-c2cccnc2)nc2ccccc12", "H1.0 immunofluorescence intensity": 95.1}
{"smiles": "NC(C(=O)O)C(O)C(=O)O", "note": "(racemic) [DL-threo-beta-hydroxyaspartic acid]", "H1.0 immunofluorescence intensity": 96.7}
{"smiles": "N#CC(=Cc1c[nH]c2ccccc12)C(=O)c1ccc(O)c(O)c1", "note": "[Tyrphostin AG 808]", "H1.0 immunofluorescence intensity": 86.2}
{"smiles": "O=C(C=Cc1ccc(O)c(O)c1)c1ccc(O)cc1O", "note": "[Butein]", "H1.0 immunofluorescence intensity": 94.3}
{"smiles": "COc1ccccc1CNCCCCCCNCCCCCCCCNCCCCCCNCc1ccccc1OC.Cl.Cl.Cl.Cl", "note": "[Methoctramine tetrahydrochloride]", "H1.0 immunofluorescence intensity": 103}
{"smiles": "C[N+](C)(CCCCCC[N+](C)(C)CCCN1C(=O)c2cccc3cccc(c23)C1=O)CCCN1C(=O)c2cccc3cccc(c23)C1=O.[Br-].[Br-]", "H1.0 immunofluorescence intensity": 97.2}
{"smiles": "CC(C)NCC(O)c1ccc(O)c(O)c1", "note": "(racemic) [DL-Isoproterenol]", "H1.0 immunofluorescence intensity": 93.8}
{"smiles": "Cc1ccc(C(=CCN2CCCC2)c2ccccn2)cc1.Cl", "note": "[Triprolidine hydrochloride]", "H1.0 immunofluorescence intensity": 97.5}
{"smiles": "O=P(O)(O)C(O)(Cn1ccnc1)P(=O)(O)O", "note": "[Zoledronic acid]", "H1.0 immunofluorescence intensity": 94}
{"smiles": "c1coc(CNc2ncnc3nc[nH]c23)c1", "note": "[Kinetin]", "H1.0 immunofluorescence intensity": 95.4}
{"smiles": "CC1=C(C(=O)Nc2cc3cn[nH]c3cc2F)C(c2ccc(C(F)(F)F)cc2)CC(=O)N1", "note": "(stereo not given)", "H1.0 immunofluorescence intensity": 87.8}
{"smiles": "O=C(O)COc1ccc(C(=O)c2cccs2)c(Cl)c1Cl", "note": "[[2,3-dichloro-4-(2-thienylcarbonyl)phenoxy]acetic acid]", "H1.0 immunofluorescence intensity": 95.1}
{"smiles": "CCCCNc1ncc(C(=O)NCc2ccc(-n3ccnc3)cc2)c(NC2CCC(O)CC2)n1", "note": "(stereo not given)", "H1.0 immunofluorescence intensity": 118}
